Assay results from PubChem BioAssay AID1159580 (chemical genetic matrix, 2015).
Where “and” joins values, the source holds several entries; their conditions need not be identical. Equal values may be shown once. About 2,000 (36%) of roughly 5,500 compounds were called active. Inconclusive results (about 18%) are left out. No stated cut-off is given here; in the data, active means normalized growth mostly below about 0.91 (no sharp cut-off); inconclusive means no clear call, values can overlap the other calls; inactive means mostly above about 0.92. Some of the results follow.

Assay: chemical genetic growth profiling, strain panel (AID 1159580);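 further: tested at 20 µM; growth read once vehicle control cultures reached saturation at 30 °C; 1 = growth at the plate median or of vehicle wells; lower values mean less growth of the strain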
Conditions: S. cerevisiae deletion strains, growth OD

Measured: normalized growth

CC(=O)[O][Hg][c]1ccccc1
active: locus YAL013W, strain DEP1, hits give low values 0.0588 | locus YAL021C, strain ccr4, hits give low values 0.0671 | locus YAL026C, strain drs2, hits give low values 0.0633 | locus YAL030W, strain snc1, hits give low values 0.0569 | locus YBL061C, strain skt5, hits give low values 0.0592 | locus YBR009C, strain hhf1, hits give low values 0.066 | locus YBR021W, strain FUR4, hits give low values 0.089 | locus YBR023C, strain chs3, hits give low values 0.0614 | locus YBR171W, strain sec66, hits give low values 0.0817 | locus YBR229C, strain ROT2, hits give low values 0.0467 | locus YBR231C, strain swc5, hits give low values 0.0619 | locus YBR279W, strain paf1, hits give low values 0.0597 | locus YCL011C, strain gbp2, hits give low values 0.0585 | locus YCL016C, strain dcc1, hits give low values 0.0648 | locus YCL029C, strain bik1, hits give low values 0.0611 | locus YCL061C, strain MRC1, hits give low values 0.066 | locus YCL069W, strain vba3, hits give low values 0.062 | locus YCR088W, strain abp1, hits give low values 0.0606 | locus YDL005C, strain med2, hits give low values 0.0736 | locus YDL035C, strain GPR1, hits give low values 0.0539 | locus YDL040C, strain nat1, hits give low values 0.0587 | locus YDL074C, strain BRE1, hits give low values 0.0962 | locus YDL101C, strain DUN1, hits give low values 0.0592 | locus YDL134C, strain PPH21, hits give low values 0.0501 | locus YDL185W, strain tfp1, hits give low values 0.0588 | locus YDL192W, strain arf1, hits give low values 0.0622 | locus YDR001C, strain nth1, hits give low values 0.0585 | locus YDR069C, strain doa4, hits give low values 0.063 | locus YDR101C, strain arx1, hits give low values 0.0626 | locus YDR137W, strain rgp1, hits give low values 0.0849 | locus YDR150W, strain NUM1, hits give low values 0.0584 | locus YDR159W, strain sac3, hits give low values 0.0919 | locus YDR162C, strain NBP2, hits give low values 0.0545 | locus YDR195W, strain ref2 0.124 | locus YDR297W, strain sur2, hits give low values 0.0565 | locus YDR318W, strain mcm21, hits give low values 0.0644 | locus YDR334W, strain swr1, hits give low values 0.0648 | locus YDR335W, strain msn5, hits give low values 0.0613 | locus YDR388W, hits give low values 0.0584 | locus YDR392W, strain spt3, hits give low values 0.1 | locus YDR502C, strain sam2, hits give low values 0.0611 | locus YEL003W, strain gim4, hits give low values 0.0567 | locus YEL037C, strain rad23, hits give low values 0.0594 | locus YEL061C, strain CIN8 (second series), hits give low values 0.0646 | locus YEL061C, strain CIN8, hits give low values 0.0509 | locus YER015W, strain faa2, hits give low values 0.0603 | locus YER016W, strain bim1, hits give low values 0.0596 | locus YER110C, hits give low values 0.079 | locus YER111C, strain swi4, hits give low values 0.0727 | locus YER155C, strain BEM2 (second series), hits give low values 0.0919 | locus YER155C, strain BEM2, hits give low values 0.066 | locus YER167W, strain BCK2, hits give low values 0.0545 | locus YFR010W, strain ubp6, hits give low values 0.0677 | locus YGL078C, strain dbp3, hits give low values 0.0571 | locus YGL086W, strain mad1, hits give low values 0.0571 | locus YGL167C, strain pmr1, hits give low values 0.073 | locus YGL173C, strain kem1, hits give low values 0.0683 | locus YGL227W, strain vid30, hits give low values 0.0651 | locus YGL240W, strain doc1, hits give low values 0.077 | locus YGL248W, strain PDE1, hits give low values 0.0503 | locus YGL253W, strain hxk2, hits give low values 0.055 | locus YGR078C, strain PAC10, hits give low values 0.0552 | locus YGR135W, strain pre9, hits give low values 0.0651 | locus YGR229C, strain SMI1, hits give low values 0.0631 | locus YGR252W, strain gcn5, hits give low values 0.166 | locus YHR013C, strain ard1, hits give low values 0.105 | locus YHR027C, strain rpn1, hits give low values 0.0615 | locus YHR030C, strain SLT2, hits give low values 0.0511 and 0.112 | locus YHR079C, strain IRE1 (second series), hits give low values 0.0572 | locus YHR079C, strain IRE1, hits give low values 0.12 | locus YHR094C, strain hxt1, hits give low values 0.0582 | locus YHR129C, strain ARP1, hits give low values 0.0567 | locus YHR142W, strain chs7, hits give low values 0.0763 | locus YHR200W, strain rpn10, hits give low values 0.0605 | locus YIL066C, strain RNR3, hits give low values 0.059 | locus YIL073C, strain SPO22, hits give low values 0.112 | locus YIL125W, strain kgd1, hits give low values 0.0567 | locus YIR030C, strain dcg1, hits give low values 0.0603 | locus YJL092W, strain hpr5, hits give low values 0.0589 | locus YJL095W, strain BCK1 (second series), hits give low values 0.0569 | locus YJL095W, strain BCK1, hits give low values 0.0577 and 0.107 | locus YJL115W, strain asf1, hits give low values 0.0743 | locus YJL129C, strain trk1, hits give low values 0.0912 | locus YJL134W, strain LCB3, hits give low values 0.0514 | locus YJL154C, strain vps35, hits give low values 0.0614 | locus YJL164C, strain tpk1, hits give low values 0.0658 | locus YJL166W, strain qcr8, hits give low values 0.0602 | locus YJL168C, strain set2, hits give low values 0.0596 | locus YJL187C, strain SWE1 (second series), hits give low values 0.0495 | locus YJL187C, strain SWE1, hits give low values 0.0566 | locus YJR043C, strain POL32, hits give low values 0.069
